RORgamma inh – qHTS for inhibitors of ROR gamma transcriptional activity; Nuclear receptor ROR-gamma (Mus musculus), P51450; Drosophila S2 Gal4-RORgamma UAS-luciferase reporter, 20 h; Potency, µM (titrated, usually from 53.6 µM), usual class: inhibitors; 5.4% of 310,000 active; note: nearly all actives have a fitted effect of over 60% in size
Target sequence (P51450 whole entry, looked up, the tested form may be a part): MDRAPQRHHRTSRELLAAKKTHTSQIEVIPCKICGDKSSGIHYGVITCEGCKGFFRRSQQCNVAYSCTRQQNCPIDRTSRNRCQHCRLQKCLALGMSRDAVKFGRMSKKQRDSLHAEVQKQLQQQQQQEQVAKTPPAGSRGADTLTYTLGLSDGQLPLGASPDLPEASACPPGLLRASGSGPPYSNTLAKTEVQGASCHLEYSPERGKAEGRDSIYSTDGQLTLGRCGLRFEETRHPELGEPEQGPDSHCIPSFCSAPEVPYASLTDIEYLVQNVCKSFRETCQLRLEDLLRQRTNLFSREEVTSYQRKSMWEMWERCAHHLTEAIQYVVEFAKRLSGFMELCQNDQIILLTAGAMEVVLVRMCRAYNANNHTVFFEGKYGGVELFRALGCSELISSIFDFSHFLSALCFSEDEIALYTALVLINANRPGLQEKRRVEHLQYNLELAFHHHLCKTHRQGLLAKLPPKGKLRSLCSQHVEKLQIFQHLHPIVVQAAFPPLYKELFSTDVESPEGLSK
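Luminescence from a UAS-regulated Photinus luciferase reporter in stably transfected Drosophila Schneider cells is measured; decreased signal marks ROR gamma inhibition. Fusion expression is induced by 700 uM copper sulfate for 20 hr.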
BRCA1 expr act – qHTS Assay to Identify Small Molecule Activators of BRCA1 Expression. MCF7-BRCA1-FFLuc reporter, luminescence, 48 h; response scale: scaled: vehicle 0%, 10 µM genistein 100%. Potency, µM (doses to about 46.1 µM), most hits filed as activators. 1.1% of 380,000 active; note: nearly all actives have a fitted effect of over 80% in size
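Cells: MCF7-BRCA1-FFLuc, 2000/well. Exposure: 48 h, 37 °C, 5% CO2. Read: luminescence, 15 min post-substrate. Controls: genistein 10 microM (maximal activation), DMSO (neutral).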
VP16 counter – VP16 counterscreen qHTS for inhibitors of ROR gamma transcriptional activity; Drosophila S2 Gal4-VP16 UAS-luciferase, luminescence, 20 h; Potency, µM (highest dose often 53.6 µM), hits mostly inhibitors; 3.5% of 310,000 active;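 note: Gal4-VP16 expression switched on by copper sulfate through the metallothionein promoter; nearly all actives have a fitted effect of over 50% in size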
ELG1 DNA repair – qHTS screen for small molecules that inhibit ELG1-dependent DNA repair in human embryonic kidney (HEK293T) cells expressing luciferase-tagged ELG1; HEK293T ELG1-luciferase reporter, luminescence, 16 h; DNA damage induced by 5-fluorouridine; Potency, µM (highest dose often 46.1 µM), actives largely listed as inhibitors; 2.3% of 330,000 active; note: nearly all actives have a fitted effect of over 55% in size
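In this reporter screen, reduction of luminescence relative to DMSO vehicle indicated activity. Compounds and 5-fluorouridine were added together to 2,000 cells per well, incubated for 16 hr at 37 °C, then developed with ONE-Glo.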
p53 reactivation – qHTS assay for re-activators of p53 using a Luc reporter; Potency, µM (doses to about 92.2 µM), hits mostly activators; 0.063% of 320,000 active; H1299 p53-A138V BP100-luciferase reporter, luminescence, 24 h; AID 504706, 2011; note: nearly all actives have a fitted effect of over 45% in size
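H1299 (p53-null), stable ts p53-A138V + BP100-Luc; 1000 cells/well, Opti-MEM/10% FBS; cpd 4 pt, 1:5; 24 h, 37 deg C, 5% CO2; detection reagent 10 min RT; luminescence.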
Giardia kill – Small Molecules that selectively kill Giardia lamblia: qHTS; Giardia lamblia trophozoite viability; activity change, % at 7.66 µM, hits read low; 0.15% of 340,000 active; AID 540267, 2011; in the data active = activity change below about -80%; inconclusive = between about -30% and that limit;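 note: parasites exposed to compound for two days anaerobically before the ATP read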
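Killing of trophozoites was scored by loss of ATP luminescence after a 48 hrs anaerobic exposure to compounds at 37 deg C, using 100 cells per well.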
Numbers stand for hits; - = inactive; ? = inconclusive; . = no result shown; [ ] = remark or other dose. Shown are actives, neighbours in structure and some others; about 7.6% of the full set was active somewhere. Unless noted, calls come from the whole dose curve; as a rule, active = well fitted curve in the direction sought with a large enough effect; inconclusive = small, poorly fitted or top-dose-only effect, or another doubt; inactive = no such curve, though single readings can be large; an effect the other way counts as inactive or inconclusive.

SMILES | RORgamma inh | BRCA1 expr act | VP16 counter | ELG1 DNA repair | p53 reactivation | Giardia kill
Nn1cc(-c2ccccc2)nc1SCC(=O)NCCc1ccccc1 | - | - | - | - | - | -
COc1ccccc1NC(=S)NC(=O)/C=C/c1cccs1 | 4.5µM | - | 11µM | - | - | -
CCCS(=O)(=O)c1ncc(Cl)c(C(=O)Nc2ccc(S(=O)(=O)Nc3ncccn3)cc2)n1 | ? | - | ? | - | - | -
COc1cccc(-c2cc(C(=O)N3CCOCC3)no2)c1 | ? | - | ? | ? | ? | -
Cc1ccc2nc(C)cc(N/N=C/c3ccccc3O)c2c1 | 5.62µM | - | 7.94µM | - | . | -
O=C1N[C@@H](c2ccccc2)COC(=O)[C@@H](Cc2ccc(F)cc2)C/C=C\C[C@@H]1CC(=O)N(CCO)Cc1ccccc1 | . | - | . | 20.6µM | - | -
O=C(Cc1cccs1)NCc1ccc(Cl)cc1Cl | - | 4µM | - | ? | . | -
Cc1cc(C(F)(F)F)nn1Cc1n[nH]c(=S)n1-c1ccc(Cl)cc1 | ? | - | ? | - | - | -
COc1ccc(C(=O)CSc2nc3ccccc3n2CC(=O)c2ccccc2)cc1 | - | - | - | - | - | -
Cc1nn(C)cc1-c1n[nH]c(=S)n1-c1ccc(Cl)cc1 | ? | - | - | - | - | -
CCCCn1c(SCC(=O)NCc2ccco2)nc2ccccc2c1=O | ? | - | - | - | - | -
O=C(N/N=C/c1ccc[nH]1)c1cccc([N+](=O)[O-])c1 | 7.94µM | - | 10µM | - | - | -
C#CCn1cc(/C=N/Nc2nc3ccccc3[nH]2)c2ccccc21 | 15.8µM | - | ? | ? | 14.1µM | -
CNC(=S)Nc1cc(OC)ccc1OC | 11µM | - | ? | - | - | -
Cc1nc2ccccn2c1C(=O)N/N=C/c1ccc([N+](=O)[O-])o1 | 14µM | - | ? | 10µM | ? | -86
COc1ccc2cc(CN(CC3CCCO3)C(=S)Nc3ccccc3)c(=O)[nH]c2c1 (stereo not drawn) | - | - | - | 8.2µM | - | -
ONC(=Nc1ccccc1Cl)c1ccccc1Cl | - | - | - | ? | - | -
CN1/C(=C\C=N\NC(=O)c2ccccc2Br)C(C)(C)c2ccccc21 | 0.79µM | - | 1.3µM | - | - | -
CCOc1cc(C2Nc3ccccc3C(=O)N2c2ccccc2)ccc1O (stereo not drawn) | - | - | - | ? | - | -
CCc1ccc(O)c(-c2cc(C(=O)Nc3cccnc3)[nH]n2)c1 | ? | ? | ? | ? | ? | -
N#Cc1cc2c(nc1SCc1ccncc1)CCC2 | ? | 11.2µM | ? | ? | ? | -
COc1cc(-c2nnn(CC(=O)N3CCOCC3)n2)cc(OC)c1OC | - | - | - | - | ? | -
Cc1ccc(C(=O)CCS(=O)(=O)c2ccc(F)cc2)cc1 | 3.16µM | - | 3.55µM | - | - | -
CCc1nc2ccc(C(=O)NCCOc3ccc(OC)cc3)cn2c1N(C)C(=O)C1CCCCC1 | . | - | . | . | . | .
O=C(O)c1ccc(-c2nnc(-c3cccc(Br)c3)o2)cc1 | - | 2.8µM | - | ? | ? | -
SMILES | RORgamma inh | BRCA1 expr act | VP16 counter | ELG1 DNA repair | p53 reactivation | Giardia kill
COc1ccccc1Cn1c(=O)c2ccccc2n2c(Sc3ncnc4sccc34)nnc12 | 11µM | - | ? | ? | - | -
COc1ccc(/C=C/C(=O)C(C)(C)C)cc1OC | - | - | - | - | ? | -
CCCc1cc(Nc2ccccc2C)n2ncnc2n1 | -[1.91 µM] | - | - | - | - | -
COc1ccc(C(=O)NC(=S)N2CCCCC2)cc1[N+](=O)[O-] | 0.89µM | - | 1.3µM | - | - | -
CCC(C)(C)n1nnnc1C(c1ccccc1OC)N1CCN(C(=O)c2ccco2)CC1 (stereo not drawn) | - | - | - | - | - | -
CCc1nnc(NC(=O)CCS(=O)(=O)c2ccccc2)s1 | - | - | - | ? | - | -
O=C(CCN1C(=O)/C(=C/c2ccccc2Cl)SC1=S)N1CCOCC1 | 7.1µM | - | ? | ? | 16µM | -
COc1ccccc1OCc1ccc(C(=O)c2ccccc2)cc1 | ? | ? | - | ? | . | -
COc1ccc(-c2cn3ccc4ccccc4c3n2)cc1 | ? | ? | - | ? | 28µM | -
O=[N+]([O-])c1cccc(S(=O)(=O)Nc2ccc(S(=O)(=O)N3CCCC3)cc2)c1 | . | - | . | . | . | -
COc1ccc(-c2cc(C(F)(F)F)n3nc(C(=O)N4CCCCC4)cc3n2)cc1 | - | - | - | - | - | -
COc1ccc(-n2ncc(Cl)c(Cl)c2=O)cc1 | 2µM | - | ? | ? | - | -
Cc1ccc(C)c(SCC(=O)OC/C(O)=C(\C#N)c2nc3ccccc3[nH]2)c1 | 10µM | - | ? | ? | - | -
CCOc1ccc(/C=C2/SC(=O)NC2=S)cc1 | 11.2µM | - | ? | ? | ? | -
CCC1COC(c2cccn2Cc2ccccc2Cl)=N1 (stereo not drawn) | 8.9µM | - | - | - | - | -
CC(C)C1Cc2c(sc3[nH]c(=S)n(Cc4ccccc4)c(=O)c23)CO1 (stereo not drawn) | 0.45µM | - | 0.56µM | - | - | -
CN1C(=O)c2ccc(C(=O)NCc3ccco3)cc2C1=O | - | - | - | - | - | -
CCOc1ccc(NS(=O)(=O)c2ccc(C(=O)N3CCN(c4ncccn4)CC3)cc2)cc1 | - | - | ? | 7.3µM | - | -
Cc1cccc(Nc2ccccc2C(=O)OCC(=O)N(C)C2CCS(=O)(=O)C2)c1C (stereo not drawn) | - | - | - | - | - | -
CCCCOc1ccc(CSCCN)cc1Cl | 1.3µM | - | 2µM | ? | - | -
O=C(CSC1=NNC(c2ccccn2)S1)Nc1ccc(C(F)(F)F)cc1 (stereo not drawn) | 3.2µM | - | 5µM | - | - | -
COc1ccc(CC(=O)N2N=C(c3ccncc3)CC2(O)C(F)(F)F)cc1 (stereo not drawn) | 11µM | - | - | ? | - | -
COc1ccc(/[N+]([O-])=C/c2ccco2)cc1 | . | 8.9µM | . | ? | ? | -
CN1CCNC(=O)C1CC(=O)NCCc1ccccc1F (stereo not drawn) | - | - | - | ? | - | -
CCN(CC)S(=O)(=O)c1ccc(N/N=C(\C)c2ccc(OC)cc2O)nc1 | 0.71µM | - | 2.5µM | - | ? | -
SMILES | RORgamma inh | BRCA1 expr act | VP16 counter | ELG1 DNA repair | p53 reactivation | Giardia kill
Cc1nc(C)c(/C(O)=C/c2nc3ccc([N+](=O)[O-])cc3oc2=O)o1 | - | . | - | - | - | .
COc1ccc(NC(=O)c2ccc3c(c2)OCO3)cc1S(=O)(=O)N1CCOCC1 | . | - | . | ? | - | -
COC(=O)CCS(=O)(=O)c1nc(-c2ccccc2)cc(C(F)(F)F)n1 | 7.08µM | - | 5.62µM | ? | - | -
COC(=O)c1c(-c2ccccc2)csc1N1C(=O)Nc2ccccc2N1O | - | 7.9µM | - | ? | - | -
NC(=S)N/N=C/c1ccccc1OCCSc1ccc(Cl)cc1 | ? | - | 28.2µM | ? | - | -
CCOC(=O)c1ccc(NC(=S)N2CCCC(C(=O)N3CCCC3)C2)cc1 (stereo not drawn) | - | - | - | - | - | -

Screening results (PubChem BioAssay)
